Reference: PubChem BioAssay
Records with an inconclusive call do not appear. For part of these data: Entries with a potency or affinity are not part of this list. Calls of active or inactive are those of the source. Unless noted, no rule for the calls is given here.

Assays:
[1] = blockers of polyQ-driven CASP3 activation – cell-based (AID 1583); details: polyglutamine-induced caspase-3 activation, cell assay; stronger effect = higher value;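 tested at 10 µM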
[2] = yeast 75Q aggregation reduction – 75Q-TubU reporter (AID 1593); details: Yeast 75Q polyglutamine aggregation reporter
[3] = restoration of touch response, mutant HTT neurons – whole organism, C. elegans mechanosensory neurons, N-terminal huntingtin (AID 1599); details: C. elegans polyQ-huntingtin mechanosensory neurons, stronger effect = higher value
[4] = blockers of cytochrome c efflux from mitochondria – biochemical, purified mitochondria (AID 1603); details: stronger effect = lower value;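 also: mouse liver mitochondria challenged with calcium chloride; signal normalized to the plate average as 100%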
[5] = polyglutamine aggregate formation blockers (AID 1604); details: polyglutamine-induced protein aggregation inhibition assay; stronger effect = higher value; tested at 2.5 µM
[6] = glutamate transport activators, MN-1 cells, MN-1 cell line (AID 1612); details: MN-1 motor neuron cells, stronger effect = higher value;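 also: tested at 1 µM final; 0% = mean of DMSO vehicle wells on each plate; positive means more glutamate uptake than control and negative means less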
[7] = 75Q-TubH aggregate inhibition, S. cerevisiae, yeast (AID 1616); details: S. cerevisiae 75Q-TubH polyglutamine aggregation suppression; stronger effect = higher value
[8] = GFP-Q80 aggregate reduction, neuronal-like cells, cell-based, NGF-treated PC12, GFPQ80 (AID 1614); details: PC12 NGF-treated GFP-polyQ80 inclusion reduction;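 also: lower means fewer inclusions and 0 means no inclusions at all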
[9] = tested on: Hepatitis C virus NS3 helicase; test: blockers of NS3h binding to ssDNA – biochemical, fluorescence polarization, LOPAC1280 library, primary screen (AID 687035; in the data active = inhibition above about 37%); details: Purified HCV NS3 helicase, Cy5-dT15 ssDNA binding fluorescence polarization; stronger effect = higher value; concentration not given here
[10] = compounds altering Cy5-DNA-NS3h complex signal – biochemical, LOPAC1280, artefact control for HCV NS3 helicase inhibitor project (AID 687037); details: Cy5-DNA-NS3h complex fluorescence interference counterscreen
[11] = target: ATP-dependent translocase ABCB1 (Homo sapiens) (UniProt P08183); test: P-glycoprotein substrate transport blockade – cell-based (AID 377; in the data active = fluorescence slope change above about 50%); details: MDR1-expressing cells, fluorescent substrate accumulation slope; stronger effect = higher value; concentration not given here
Chain of ATP-dependent translocase ABCB1 (Homo sapiens) (P08183 whole entry, looked up): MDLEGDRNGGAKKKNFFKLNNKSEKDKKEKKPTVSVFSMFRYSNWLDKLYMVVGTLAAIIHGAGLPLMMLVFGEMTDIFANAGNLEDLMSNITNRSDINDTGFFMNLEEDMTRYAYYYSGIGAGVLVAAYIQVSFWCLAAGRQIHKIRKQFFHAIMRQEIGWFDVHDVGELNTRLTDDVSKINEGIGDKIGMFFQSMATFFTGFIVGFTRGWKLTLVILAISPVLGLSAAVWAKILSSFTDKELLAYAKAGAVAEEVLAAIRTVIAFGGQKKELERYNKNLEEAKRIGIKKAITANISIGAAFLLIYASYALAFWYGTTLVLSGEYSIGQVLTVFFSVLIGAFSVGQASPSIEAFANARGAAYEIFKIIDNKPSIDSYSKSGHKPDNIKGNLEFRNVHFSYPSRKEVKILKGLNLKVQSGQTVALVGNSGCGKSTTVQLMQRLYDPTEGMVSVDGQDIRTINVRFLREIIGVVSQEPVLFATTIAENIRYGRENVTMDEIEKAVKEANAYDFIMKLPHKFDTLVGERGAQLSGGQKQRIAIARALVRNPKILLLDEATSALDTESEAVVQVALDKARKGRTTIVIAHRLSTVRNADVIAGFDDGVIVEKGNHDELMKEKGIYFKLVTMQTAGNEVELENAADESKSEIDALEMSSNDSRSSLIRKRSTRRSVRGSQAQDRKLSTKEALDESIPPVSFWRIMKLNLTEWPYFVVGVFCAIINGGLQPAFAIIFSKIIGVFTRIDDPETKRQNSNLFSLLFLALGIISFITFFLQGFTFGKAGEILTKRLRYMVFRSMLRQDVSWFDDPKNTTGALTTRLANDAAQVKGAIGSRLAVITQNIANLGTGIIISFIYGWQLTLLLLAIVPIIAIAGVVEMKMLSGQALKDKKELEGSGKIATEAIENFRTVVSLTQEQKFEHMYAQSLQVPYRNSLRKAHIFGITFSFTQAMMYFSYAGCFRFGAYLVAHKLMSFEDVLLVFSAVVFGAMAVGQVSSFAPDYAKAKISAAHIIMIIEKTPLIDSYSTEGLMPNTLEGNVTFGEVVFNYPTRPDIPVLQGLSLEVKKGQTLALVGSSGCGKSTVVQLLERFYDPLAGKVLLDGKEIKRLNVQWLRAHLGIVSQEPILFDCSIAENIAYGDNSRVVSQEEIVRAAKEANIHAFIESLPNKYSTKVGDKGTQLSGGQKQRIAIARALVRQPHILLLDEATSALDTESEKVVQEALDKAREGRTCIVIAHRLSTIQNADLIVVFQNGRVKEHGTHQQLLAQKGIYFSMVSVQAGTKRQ

[12] = compounds altering viability of human ES cells (AID 493140); details: human embryonic stem cell survival screen; stronger effect = higher value;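 also: cells exposed to compounds for four days before counting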
[13] = compounds altering circadian rhythm period length – cell-based, LOPAC library, luminescence reporter (AID 2774); details: circadian reporter cells, at 7 µM, actives lie on both sides;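 also: values are relative to mean of DMSO wells on each plate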
[14] = P. berghei load reduction in hepatocytes – cell-based, HepG2, luciferase luminescence, HepG2 viability, primary screen (AID 624349; in the data active = parasite load remaining mostly below about 12%, no sharp cut-off; inactive = mostly above about 10%;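 also: 100% = mean of DMSO negative control wells on the same plate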); details: P. berghei liver stage in HepG2, luciferase luminescence, concentration not given here; parasite load remaining: stronger effect = lower value; viability: measured here: HepG2 viability without parasites

Question: Which inhibition [1] does the source give for C[C@]12CCC3C(CC[C@@H]4C[C@H](O)CC[C@]34C)C1CCC2=O (some centres not stated) here?
Answer: 61%

Question: And the score [2]?
Answer: 0.81

Question: What about the rescue above control [3] of the same molecule?
Answer: -3.82

Question: What about the cytochrome c release ratio [4] of the same molecule?
Answer: 0.77

Question: What about the inhibition of aggregation [5] of the same molecule?
Answer: 91.7%

Question: What about the glutamate uptake change [6] of the same molecule?
Answer: -9.61%

Question: And the aggregation suppression score [7]?
Answer: 0.472

Question: Which inhibition [1] does the source give for CNC(C)C(=O)c1ccccc1 (configuration not stated) here?
Answer: -15.1%

Question: What about the score [2] of the same molecule?
Answer: 1.02

Question: And the rescue above control [3]?
Answer: -6.75

Question: What about the cytochrome c release ratio [4] of the same molecule?
Answer: 1.05

Question: What about the inhibition of aggregation [5] of the same molecule?
Answer: 49.7%

Question: And the glutamate uptake change [6]?
Answer: -3.86%

Question: And the inclusion score [8]?
Answer: 2

Question: And the aggregation suppression score [7]?
Answer: 1.11

Question: For CCOC(=O)C1(c2ccccc2)CCN(C)CC1, which inhibition [1] is on record?
Answer: 15%

Question: What about the score [2] of the same molecule?
Answer: 1.03

Question: And the rescue above control [3]?
Answer: 5.54

Question: What about the cytochrome c release ratio [4] of the same molecule?
Answer: 0.93

Question: And the inhibition of aggregation [5]?
Answer: 7.48%

Question: And the glutamate uptake change [6]?
Answer: 5.98%

Question: What about the inclusion score [8] of the same molecule?
Answer: 2

Question: And the aggregation suppression score [7]?
Answer: 1.14

Question: With NC(Cc1ccc(N(CCCl)CCCl)cc1)C(=O)O (configuration not stated) as the molecule, how does the inhibition [9] read?
Answer: -5% (inactive)

Question: What about the fluorescence ratio (interference) [10] of the same molecule?
Answer: 1 (inactive)

Question: With CCN1C[C@]2(COC)CC[C@H](OC)[C@]34C5C[C@@H]6[C@@H](OC)CC7(OCO[C@]7([C@H]13)[C@@H](O)C24)C5[C@H]6OC (some centres not stated) as the molecule, how does the fluorescence slope change [11] read?
Answer: 13% (inactive)

Question: What about the survival [12] of the same molecule?
Answer: 6.42 (inactive)

Question: Which results are given for CCCn1c(C)c(C(=O)c2ccc3ccccc3c2)c2ccccc21?
Answer: period change [13]: -0.02 h (inactive); inhibition [9]: -4% (inactive); fluorescence ratio (interference) [10]: 1 (inactive)

Question: For COc1cc(C(=O)OC2CC3CCC(C2)N3C)ccc1O (configuration not stated), which fluorescence slope change [11] is on record?
Answer: 5.8% (inactive)

Question: And the survival [12]?
Answer: 1.67 (inactive)

Question: For COC(C)C(O)(C(=O)OCC1=CCN2CC[C@H](O)[C@@H]12)C(C)C (some centres not stated), which fluorescence slope change [11] is on record?
Answer: 29% (inactive)

Question: What about the survival [12] of the same molecule?
Answer: 1.33 (inactive)

Question: Which period change [13] does the source give for COc1cc(CC(C)N)c(OC)cc1I (configuration not stated) here?
Answer: -0.11 h (inactive)

Question: What about the inhibition [9] of the same molecule?
Answer: -3% (inactive)

Question: And the fluorescence ratio (interference) [10]?
Answer: 1 (inactive)

Question: With CCC(C)C1OC2(C=CC1C)CC1CC(CC=C(C)C(OC3CC(OC)C(OC4CC(OC)C(O)C(C)O4)C(C)O3)C(C)C=CC=C3COC4C(O)C(C)=CC(C(=O)O1)C34O)O2 (configuration not stated) as the molecule, how does the survival [12] read?
Answer: 3.5 (inactive)

Question: For CN1[C@@H](C[C@@H](O)c2ccccc2)CCC[C@H]1C[C@H](O)c1ccccc1, which fluorescence slope change [11] is on record?
Answer: 85.7% (active)

Question: Which fluorescence slope change [11] does the source give for C[C@H](N)[C@@H](O)c1ccc(O)c(O)c1 here?
Answer: 17.7% (inactive)

Question: What does the source list for CO[C@@H]1C=C2CCN(C)[C@@H]2C2c3cc4c(cc3C(=O)OC21)OCO4 (some centres not stated)?
Answer: fluorescence slope change [11]: 12.6% (inactive); survival [12]: 4.75 (inactive)

Question: For CCC1C2CC3[C@@H]4N(C)c5ccccc5[C@]45CC(C2[C@H]5O)N3[C@@H]1O (some centres not stated), which fluorescence slope change [11] is on record?
Answer: 67.5% (active)

Question: And the survival [12]?
Answer: 5.33 (inactive)

Question: And the parasite load remaining [14]?
Answer: 65.3% (inactive)

Question: What about the viability [14] of the same molecule?
Answer: 70.7%

Question: With CC/C=C\C[C@@H](/C=C/C=C\C/C=C\C/C=C\CCCC(=O)O)OO as the molecule, how does the survival [12] read?
Answer: 90.4 (inactive)

Question: Which fluorescence slope change [11] does the source give for CN1CCc2cc3c(c4c2C1Cc1ccccc1-4)OCO3 (configuration not stated) here?
Answer: 11.3% (inactive)

Question: Which fluorescence slope change [11] does the source give for C#C[C@]1(O)CCC2C3CCC4=CC(=O)CC[C@]4(C)C3CC[C@@]21C (some centres not stated) here?
Answer: 63.9% (active)

Question: What about the survival [12] of the same molecule?
Answer: 10.7 (inactive)

Question: And the parasite load remaining [14]?
Answer: 97.8% (inactive)

Question: And the viability [14]?
Answer: 86.3%

Question: With C#CC1(O)CC[C@H]2[C@@H]3CCC4=CCCC[C@@H]4[C@H]3CC[C@@]21C (some centres not stated) as the molecule, how does the survival [12] read?
Answer: 37.7 (inactive)

Question: Which fluorescence slope change [11] does the source give for CC[C@@H](C)C(=O)O[C@H]1[C@H](O)[C@H]2[C@@H](CN3C[C@@H](C)CC[C@H]3[C@@]2(C)O)C2C[C@]34O[C@@]5(O)[C@@H](OC(=O)C(C)(O)CC)CC[C@@]3(C)[C@@H]5[C@@H](OC(C)=O)[C@@H](OC(C)=O)[C@H]4[C@@]21O (some centres not stated) here?
Answer: 24.2% (inactive)

Question: And the survival [12]?
Answer: 6.33 (inactive)

Question: What about the parasite load remaining [14] of the same molecule?
Answer: 72.4% (inactive)

Question: And the viability [14]?
Answer: 77.1%
